Laboratory results published in PubChem BioAssay.
Activity calls are given as the source filed them. Unless noted, how the calls were made is not given here.

Key:
[1] = test system: XIP peptide (Xip251-270) binding; test: small-molecule binders of XIP peptide, primary screen, biochemical, small-molecule microarray, fluorescence 635/667 nm, 0.1 µg/mL protein (AID 1182); conditions: fluorescent protein binding, 635 nm, higher = more signal, called active from +8 up or from −8 down
XIP peptide (Xip251-270) = test: small-molecule binders of XIP peptide, primary screen, biochemical, small-molecule microarray, fluorescence 635/667 nm, 0.5 µg/mL protein (AID 1183); conditions: small-molecule microarray binding, fluorescence 635 nm; higher = more signal
[2] = Plasmodium falciparum growth inhibition, primary screen, strain 3D7, DAPI fluorescence, 100 nL (AID 1184);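 further: parasites grown inside human red blood cells in medium with human serum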; conditions: P. falciparum 3D7 growth, 3 d, higher = more signal
[3] = target: Homeobox protein Hox-A13 (Mus musculus) (UniProt Q62424); test: inhibitors of HoxA13-DNA binding, primary screen, biochemical, fluorescence polarization, labeled oligonucleotide (AID 1185); conditions: 15 min, higher = more signal, called active from +8 up or from −8 down
[4] = inhibitors of hydroxyurea-induced Chk1 phosphorylation, primary screen, imaging, HeLa, phospho-Chk1 antibody, percent positive cells (AID 1186); conditions: hydroxyurea-induced phospho-Chk1 immunofluorescence imaging, higher = more signal
[5] = inhibitors of hydroxyurea-induced Chk1 phosphorylation, primary screen, imaging, HeLa, phospho-Chk1 nuclear intensity (AID 1187); conditions: hydroxyurea-induced phospho-Chk1 immunofluorescence imaging, higher = more signal

Homeobox protein Hox-A13 (Mus musculus), sequence (Q62424 whole entry, looked up): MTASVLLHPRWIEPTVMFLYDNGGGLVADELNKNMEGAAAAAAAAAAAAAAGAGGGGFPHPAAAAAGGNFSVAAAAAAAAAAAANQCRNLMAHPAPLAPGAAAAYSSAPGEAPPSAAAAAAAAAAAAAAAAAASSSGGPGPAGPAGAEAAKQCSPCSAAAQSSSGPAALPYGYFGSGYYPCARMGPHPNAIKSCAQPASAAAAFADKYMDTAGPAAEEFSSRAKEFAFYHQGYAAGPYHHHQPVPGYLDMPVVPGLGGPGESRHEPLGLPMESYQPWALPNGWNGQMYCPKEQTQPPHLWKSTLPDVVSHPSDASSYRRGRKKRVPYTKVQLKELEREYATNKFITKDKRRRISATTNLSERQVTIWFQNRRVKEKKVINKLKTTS

SMILES	composite z-score [1]	composite z-score (XIP peptide (Xip251-270))	z-score [2]	z-score [3]	z-score [4]	z-score [5]
CC(C)NC(=O)[C@@H]1c2ccccc2C(=O)N(C2Cc3ccccc3C2)[C@H]1c1ccc(CO)cc1	0.536 (inactive)	0.787	-0.826	-1.94 (inactive)	-0.24 (inactive)	0.0987 (inactive)
C=C[C@H](CO)NS(=O)(=O)c1ccc(Br)cc1	-0.365 (inactive)	0.242	0.843	0.205 (inactive)	-0.462 (inactive)	-0.458 (inactive)
COC(=O)[C@@]1(Cc2ccc(OC)cc2)[C@H]2c3cc(C(=O)N4CCCC4)n(Cc4ccc(C)c(F)c4F)c3C[C@H]2CN1C(=O)c1ccccc1	0.128 (inactive)	0.715	-1.12	-0.498 (inactive)	-0.0213 (inactive)	-0.423 (inactive)
CC(=O)n1cc(C(O)C2C=CC3C(=O)N(c4ccccc4)C(=O)C3N2Nc2ccc([N+](=O)[O-])cc2)c2ccccc21 (stereo not drawn)	1.15 (inactive)	0.87	-0.306	-4.3 (inactive)	0.541 (inactive)	-0.219 (inactive)
C=CCNC(=O)[C@H]1[C@@H]2C(=O)O[C@@H](c3ccccc3)[C@@H](c3ccccc3)N2[C@@H](c2ccccc2OCCO)[C@]12C(=O)Nc1ccc(C#CCCO)cc12	0.749 (inactive)	0.369	-2.08	-3.91 (inactive)	-0.677 (inactive)	-1.24 (inactive)
COC(=O)[C@@]1(Cc2ccc(OC)cc2)[C@H]2c3cc(C(=O)N(C)C)n(Cc4ccc(S(C)(=O)=O)cc4)c3C[C@H]2CN1C(=O)c1ccccc1	1.64 (inactive)	0.233	-0.0665	-5.38 (inactive)	-0.907 (inactive)	-1.03 (inactive)
COc1ccc(C#Cc2ccc3c(c2)[C@]2(C(=O)N3)[C@H](C(=O)NC[C@H](O)c3ccccc3)[C@H]3C(=O)O[C@H](c4ccccc4)[C@H](c4ccccc4)N3[C@@H]2c2ccc(O)cc2)cc1	0.627 (inactive)	0.624	-0.0029	-0.752 (inactive)	-0.371 (inactive)	-0.628 (inactive)
CCCc1cc2c(n1Cc1cc(F)cc(F)c1)C(C)C1CN(C(=O)c3ccccc3)C(C)(C(=O)OC)C21 (stereo not drawn)	0.264 (inactive)	-0.0681	-1.32	-2.41 (inactive)	0.789 (inactive)	0.0213 (inactive)
COc1cc2c(cc1O)C(C1CC1)N(Cc1sc3ccccc3c1Cl)CC2 (stereo not drawn)	0.275 (inactive)	0.637	-1.23	-2.44 (inactive)	-0.147 (inactive)	0.302 (inactive)
O=C(NCCO)C1=C[C@H](Oc2ccccc2I)[C@@H](O)[C@H](N(Cc2ccco2)C(=O)Cc2ccccc2)C1	0.143 (inactive)	-1.13	-1.32	-2.48 (inactive)	0.0831 (inactive)	0.304 (inactive)
C=CCOC(=O)[C@H]1[C@@H]2C(=O)O[C@@H](c3ccccc3)[C@@H](c3ccccc3)N2[C@@H](c2ccc(OCCOC(=O)[C@H]3C[C@H]4C(=O)N[C@@H](CCCCN(C)C)C(=O)N4[C@H]3c3ccc(O)cc3)cc2)[C@]12C(=O)Nc1ccc(I)cc12	0.768 (inactive)	0.791	-0.193	-4.89 (inactive)	0.622 (inactive)	-0.163 (inactive)
COc1ccc(CCNC(=O)[C@@]2(Sc3ccc(C)cc3)CC(=O)N(C(C)C)[C@@H]2c2ccc(CO)cc2I)cc1	0.427 (inactive)	0.368	-1.01	-2.89 (inactive)	0.332 (inactive)	0.404 (inactive)
O=C1NC(=O)C2C1C=CC(C(O)c1cccs1)N2Nc1ccc(Cl)cc1Cl (stereo not drawn)	0.228 (inactive)	0.554	-0.335	-4.05 (inactive)	-0.266 (inactive)	-0.45 (inactive)
O=C1C[C@]2(c3ccc([N+](=O)[O-])cc3)C(=O)N(CC(F)(F)F)c3cc(CO)ccc3[C@H]2N1C1CCCCC1	-0.0975 (inactive)	0.0582	-0.762	-1.39 (inactive)	-0.219 (inactive)	-0.125 (inactive)
COc1cc2c(cc1O)C(c1cccs1)N(C)CC2 (stereo not drawn)	-0.721 (inactive)	0.594	-1.12	-3.91 (inactive)	-0.428 (inactive)	-0.628 (inactive)
C=CCNC(=O)[C@@H]1[C@H]2C(=O)O[C@H](c3ccccc3)[C@H](c3ccccc3)N2[C@H](c2ccc(OCCO)cc2)[C@@]12C(=O)Nc1ccc(C#CCC(C(=O)OC)C(=O)OC)cc12	1.21 (inactive)	0.905	-2.22	-1.05 (inactive)	0.222 (inactive)	0.477 (inactive)
C[N+](C)(C)CCCC[C@@H]1NC(=O)[C@H]2C[C@@H](C(=O)NCCCCCCNC(=O)CS)[C@@H](c3cccc(OCCO)c3)N2C1=O	0.173 (inactive)	0.487	-0.135	-1.87 (inactive)	0.964 (inactive)	1.2 (inactive)

SMILES	composite z-score [1]	composite z-score (XIP peptide (Xip251-270))	z-score [2]	z-score [3]	z-score [4]	z-score [5]
CCCCCN1CC=CC23O[C@@H]4/C=C\CCC(C)OC(=O)C4[C@H]2C(=O)N(C(C)CO)[C@@H]3C1=O (stereo partly drawn)	0.176 (inactive)	0.0664	-0.107	-4.77 (inactive)	-0.808 (inactive)	-0.732 (inactive)
C=C(CC1([C@@H](NP(=O)(c2ccccc2)c2ccccc2)[C@H]2C[C@@H]2CCCC)CC1)c1ccccc1	-0.0402 (inactive)	0.143	-0.548	-2.33 (inactive)	0.779 (inactive)	1.12 (inactive)
CN1C(=O)C2C=CC(C(O)c3ccc([N+](=O)[O-])cc3)N(N3CCCCC3)C2C1=O (stereo not drawn)	0.0993 (inactive)	0.471	-0.114	-3.98 (inactive)	-0.224 (inactive)	-0.167 (inactive)
COCCOC(=O)N1C(=O)[C@@]2(c3cc(C#Cc4ccc(OC)cc4)ccc31)[C@H](c1ccc(O)cc1)N1[C@H](c3ccccc3)[C@H](c3ccccc3)OC(=O)[C@H]1[C@@H]2C(=O)N1CCc2cc(OC)c(OC)cc2C1	0.109 (inactive)	0.629	-2.17	-1.71 (inactive)	0.264 (inactive)	0.948 (inactive)
CC(C)NC(=O)[C@@]1(C)c2ccccc2C(=O)N(Cc2cc(C(F)(F)F)cc(C(F)(F)F)c2)[C@H]1c1ccc(CO)cc1	0.281 (inactive)	0.427	-1.54	-3.76 (inactive)	-0.281 (inactive)	-0.197 (inactive)
C=CCC(OC(C)=O)[C@@H]1[C@@H](N(Cc2ccc(-c3ccccc3)cc2)C(=O)c2ccc(-c3ccccc3)cc2)c2cc(OCCCO)ccc2N1C(=O)Cc1ccc2ccccc2c1 (stereo partly drawn)	-0.313 (inactive)	-0.241	0.799	-1.05 (inactive)	0.321 (inactive)	0.392 (inactive)
Cc1ccccc1C(O)C1C=CC2C(=O)N(c3ccccc3)C(=O)C2N1Nc1ccc(C(C)C)cc1 (stereo not drawn)	0.167 (inactive)	0.599	-0.739	-1.77 (inactive)	0.524 (inactive)	0.118 (inactive)
COc1cc(COC(C)=O)ccc1OC(C)=O	-0.603 (inactive)	0.213	0.287	0.579 (inactive)	-1.08 (inactive)	-1.53 (inactive)
CCOC(=O)[C@H]1C/C=C/C[C@H](C(=O)OCC)C(=O)O[C@H]2[C@@H](OC)O[C@H](CO)[C@@H](OC(=O)c3c(OC)cccc3OC)[C@@H]2OC1=O	0.676 (inactive)	0.709	0.754	-3 (inactive)	-0.0052 (inactive)	-0.142 (inactive)
COc1ccc(CCNC(=O)[C@@]2(Sc3ccc(C)cc3)CC(=O)N(C3Cc4ccccc4C3)[C@@H]2c2ccc(CO)cc2I)cc1	-0.0449 (inactive)	0.81	-0.725	-2.4 (inactive)	0.136 (inactive)	0.684 (inactive)
COCCCNC(=O)[C@@H]1c2ccccc2C(=O)N(Cc2ccccc2Cl)[C@H]1c1ccc(CO)cc1	0.432 (inactive)	0.0699	0.652	-2.2 (inactive)	-0.57 (inactive)	-0.352 (inactive)
COc1ccc(CCNC(=O)[C@@H]2c3ccccc3C(=O)N(Cc3ccccc3Cl)[C@H]2c2ccc(CO)cc2)cc1	0.187 (inactive)	0.431	0.263	-3.28 (inactive)	0.139 (inactive)	0.595 (inactive)
O=C(NC1CC1)[C@@H]1c2ccccc2C(=O)N(Cc2ccccc2Cl)[C@H]1c1ccc(CO)cc1	0.628 (inactive)	0.119	-0.46	-2.23 (inactive)	-0.825 (inactive)	-1.13 (inactive)
C=C(CCCC)/C(=C/C[C@H](OC(C)=O)c1ccccc1OCCO)c1cc(C(=O)OC)ccc1OC	0.0757 (inactive)	-0.167	-2.66	-3.55 (inactive)	-0.836 (inactive)	-0.714 (inactive)
C=CC[C@]1(C(=O)NCCCOC)N=C(c2ccc(OCCCO)cc2)O[C@H]1c1ccccc1CN=[N+]=[N-]	0.967 (inactive)	0.763	-2.52	-5.11 (inactive)	0.14 (inactive)	-0.0062 (inactive)
CCOC(=O)C[C@H]1[C@H](OC(=O)c2ccc(C(=O)c3ccccc3)cc2)[C@@H](NC(=O)c2ccc3ccccc3n2)c2cc(OCCCO)ccc2N1C(=O)c1ccccc1	-0.021 (inactive)	0.545	-0.894	-1.37 (inactive)	0.645 (inactive)	0.334 (inactive)
